# Data as given in PubChem BioAssay (NCATS).
# Where “and” joins values, the source holds several entries; their conditions need not be identical. Equal entries are not always repeated. Unmarked numbers belong to inactive results. Results filed as inconclusive are left out. A call without a number means that no potency is given here. Calls of active or inactive are those of the source. Unless noted, calls follow the shape of the dose curve; as a rule, active = well fitted curve in the direction sought with a large enough effect; inconclusive = small, poorly fitted or top-dose-only effect, or another doubt; inactive = no such curve, though single readings can be large; an effect the other way counts as inactive or inconclusive.
# Key:
# [1] = target: Guanine nucleotide-binding protein G(i) subunit alpha-1 (Homo sapiens) (UniProt P63096); assay: qHTS Assay for Inhibitors of RGS12 GoLoco Motif Activity (Green Fluorophore) (AID 879); also: potency is read from the fitted curve at half-maximal effect
# Guanine nucleotide-binding protein G(i) subunit alpha-1 (Homo sapiens), sequence (P63096 whole entry, looked up): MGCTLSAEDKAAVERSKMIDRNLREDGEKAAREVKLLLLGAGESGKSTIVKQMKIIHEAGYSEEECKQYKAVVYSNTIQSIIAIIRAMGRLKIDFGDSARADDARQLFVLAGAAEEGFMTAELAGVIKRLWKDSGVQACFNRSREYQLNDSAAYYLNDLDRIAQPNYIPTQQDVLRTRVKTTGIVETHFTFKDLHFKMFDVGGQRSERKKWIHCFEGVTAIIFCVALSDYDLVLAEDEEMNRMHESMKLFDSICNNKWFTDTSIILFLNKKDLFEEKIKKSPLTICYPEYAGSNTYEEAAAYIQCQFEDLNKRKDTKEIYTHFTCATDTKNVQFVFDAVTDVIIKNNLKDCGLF
# Procedure, shortened: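 A drop in FITC polarization marked displacement of the FITC-tagged RGS12 GoLoco peptide (10 nM) from Gαi1 (50 nM). Compounds were incubated 10 min at room temperature in Tris pH 7.5 buffer containing 150 mM NaCl, 0.1 mM GDP and 0.05% NP40; unlabeled peptide titration served as control.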
# [2] = qHTS Assay for Identification of Small Molecule Antagonists for NFkB Signaling Pathway (AID 895; active = well fitted inhibition curve with a large enough effect in the signal ratio, with a control signal flat, not every such curve was filed as active; the % refers to the signal ratio; also: potency is read from the fitted curve at half-maximal effect)
# Procedure, shortened: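 NFkB-bla ME-180 cervical carcinoma cells with beta-lactamase reporter under NFkB response element; compounds added, then TNF alpha at 10 pM final (EC50), 5 h at 37 C. LiveBLAzer substrate 2 h, room temperature; emission 460/530 nm at 405 nm excitation.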
# [3] = qHTS Assay for Identification of Small Molecule Agonists for Thrombopoietin (TPO) Signaling Pathway (AID 917); also: potency is read from the fitted curve at half-maximal effect
# Procedure, shortened: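 Quantitative HTS for pathway activators: compounds were pin-transferred onto IL-3-starved Ba/F3 cells expressing human TPO receptor, TPO was added at its EC50 (26 pM final), and after 24 hrs at 37 C reporter luciferase was measured.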
# [4] = target: Cytochrome P450 3A4 (Homo sapiens) (UniProt P08684); assay: qHTS Assay for Activators of Cytochrome P450 3A4 (AID 885); also: nearly all actives have a fitted effect of over 65% in size
# Cytochrome P450 3A4 (Homo sapiens), sequence (P08684 whole entry, looked up): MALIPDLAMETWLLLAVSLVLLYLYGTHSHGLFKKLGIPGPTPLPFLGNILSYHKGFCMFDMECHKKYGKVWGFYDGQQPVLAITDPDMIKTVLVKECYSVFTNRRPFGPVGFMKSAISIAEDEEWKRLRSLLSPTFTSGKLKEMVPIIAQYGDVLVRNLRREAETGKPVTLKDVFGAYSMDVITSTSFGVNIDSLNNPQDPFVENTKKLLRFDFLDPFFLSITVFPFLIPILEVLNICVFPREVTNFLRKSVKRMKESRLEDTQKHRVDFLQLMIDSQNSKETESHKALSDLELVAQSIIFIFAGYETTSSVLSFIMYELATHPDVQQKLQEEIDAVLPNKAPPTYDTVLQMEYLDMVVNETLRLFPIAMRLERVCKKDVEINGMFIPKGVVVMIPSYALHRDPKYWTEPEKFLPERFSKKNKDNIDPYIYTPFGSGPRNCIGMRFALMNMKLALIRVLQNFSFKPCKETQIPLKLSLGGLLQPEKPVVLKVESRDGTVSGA
# Procedure, shortened: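 Human CYP3A4 dealkylates Luciferin-PPXE to luciferin, which luciferase detection converts to light. Substrate was at its KM (25uM), buffer 200mM KPO4, reaction 60 min at RT.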
# [5] = qHTS Assay for Identification of Small Molecule Agonists for Hypoxia Response Element Signaling Pathway (AID 914; active = well fitted activation curve with a large enough effect in the signal ratio, with a control signal flat, not every such curve was filed as active; the % refers to the signal ratio); conditions: ME-180 (cervical carcinoma) HRE-bla reporter, beta-lactamase ratio, CoCl2, 17 h; hits give high values
# Procedure, shortened: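 In Opti-MEM containing 0.5% dialyzed FBS and 10 mM HEPES, ME-180 HRE-bla cells received a compound titration and EC50 CoCl2. They were incubated 17 hours, then CCF4-loaded 2.5 hours at room temperature before ratio reading.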
# [6] = target: Cytochrome P450 3A4 (Homo sapiens) (UniProt P08684); assay: qHTS Assay for Inhibitors and Substrates of Cytochrome P450 3A4 (AID 884); also: nearly all actives have a fitted effect of over 50% in size; also: potency is read from the fitted curve at half-maximal effect
# Procedure, shortened: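 Luminescent readout of luciferin produced by CYP3A4 (20 nM) dealkylation of Luciferin-PPXE, 25 uM (its KM). NADPH-driven reaction ran 60 min at RT after 10 min compound preincubation; data scaled to 57 uM ketoconazole as 100% inhibition.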
# [7] = target: Cytochrome P450 2C9 (Homo sapiens) (UniProt P11712); assay: qHTS Assay for Inhibitors and Substrates of Cytochrome P450 2C9 (AID 883); also: nearly all actives have a fitted effect of over 60% in size; also: potency is read from the fitted curve at half-maximal effect
# Cytochrome P450 2C9 (Homo sapiens), sequence (P11712 whole entry, looked up): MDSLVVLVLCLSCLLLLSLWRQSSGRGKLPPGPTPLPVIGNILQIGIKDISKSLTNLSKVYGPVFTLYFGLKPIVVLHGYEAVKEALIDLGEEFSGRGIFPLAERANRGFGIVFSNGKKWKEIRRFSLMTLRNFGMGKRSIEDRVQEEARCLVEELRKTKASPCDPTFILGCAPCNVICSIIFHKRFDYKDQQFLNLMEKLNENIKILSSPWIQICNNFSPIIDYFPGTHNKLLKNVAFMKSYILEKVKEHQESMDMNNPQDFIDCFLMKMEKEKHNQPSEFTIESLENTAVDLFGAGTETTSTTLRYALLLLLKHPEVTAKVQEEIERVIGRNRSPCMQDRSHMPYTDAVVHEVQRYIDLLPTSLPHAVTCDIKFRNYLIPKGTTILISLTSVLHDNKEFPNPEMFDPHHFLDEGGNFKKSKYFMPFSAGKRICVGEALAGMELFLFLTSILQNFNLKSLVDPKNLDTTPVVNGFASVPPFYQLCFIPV
# Procedure, shortened: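 A luminogenic readout tracked human CYP2C9 (10nM) converting deoxyluciferin (100uM, at KM) in 25mM KPO4 during 60 min at 37C with regenerated NADPH. Values normalized to 57uM sulphaphenazole as complete inhibition.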
# [8] = Confirmation and Secondary Assay for Modulators of Hemoglobin Beta Chain Splicing at IVS2 654 locus (AID 910);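 also: per-well total GFP intensity by laser scanning cytometry after 2-day treatment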
# Procedure, shortened: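 HeLa cells stably carrying EGFP interrupted by mutant beta-globin IVS2-654 intron (CMV-driven) were treated with compound for 2 days at 37C; corrected splicing was scored as total peak GFP intensity per well (488 nm excitation, 500-520 nm emission).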
structure (smiles),measurement,setting,value
COc1ccc2[nH]c3c(c2c1)CCNC3,Potency,[1],inactive
same,Potency,[2],5.01 µM (active)
same,Potency,[3],inactive
NCCCP(=O)(O)O,Potency,[1],inactive
same,outcome,[4],inactive
same,activation,[5],-8.81%
same,Potency,[3],inactive
COc1ccc2c(c1)/C(=C/c1cnc[nH]1)C(=O)N2,Potency,[1],inactive
same,Potency,[6],0.794 µM (active)
same,outcome,[4],inactive
O=P(O)(O)C(Cl)(Cl)P(=O)(O)O,Potency,[1],inactive
same,Potency,[2],inactive
same,Potency,[3],inactive
NNC(=O)c1ccc(O)cc1,Potency,[1],inactive
same,Potency,[6],5.01 µM (active)
same,outcome,[4],inactive
same,Potency,[2],inactive
same,Potency,[3],inactive
CP(=O)(O)C1=CCNCC1,Potency,[1],inactive
same,outcome,[4],inactive
same,Potency,[3],inactive
CCCn1c(=O)c2[nH]c(C3CCCC3)nc2n(CCCOC(=O)c2ccc(S(=O)(=O)F)cc2)c1=O,Potency,[1],inactive
same,outcome,[4],inactive
same,Potency,[2],10 µM (active)
same,Potency,[3],inactive
O=[N+]([O-])c1cc(O)c(O)c([N+](=O)[O-])c1,Potency,[1],inactive
same,Potency,[7],10 µM (active) and 794 nM (active)
same,Potency,[2],inactive
same,outcome,[8],inactive
same,Potency,[3],inactive
CCCN(CCC)C1Cc2cc(OC)c(OC)cc2C1,Potency,[1],inactive
same,Potency,[7],inactive
same,Potency,[2],inactive
same,Potency,[3],inactive
c1ccc2c(c1)[I+]c1ccccc1-2,Potency,[1],inactive
same,Potency,[6],3.16 µM (active)
same,outcome,[4],inactive
NC(=O)c1cc(N2CC2)c([N+](=O)[O-])cc1[N+](=O)[O-],Potency,[1],inactive
same,outcome,[4],inactive
same,Potency,[2],inactive
same,Potency,[3],inactive
O=[N+]([O-])c1ccc2nc(N3CCNCC3)ccc2c1,Potency,[1],inactive
same,outcome,[4],inactive
same,activation,[5],-10.4%
COc1ccc2[nH]cc(CCN)c2c1,Potency,[1],inactive
same,Potency,[6],inactive
same,outcome,[8],inactive
same,Potency,[3],inactive
CCS(=O)(=O)Nc1cccc(C(=C2CCCCC2)c2cnc[nH]2)c1,Potency,[1],inactive
same,Potency,[7],631 nM (active)
same,Potency,[6],0.316 µM (active)
same,outcome,[4],inactive
same,Potency,[3],inactive
C[N+](C)(C)CCOC(=O)CBr,Potency,[1],inactive
same,Potency,[2],inactive
same,activation,[5],16.2%
same,Potency,[3],inactive
CCCn1c(C)c(C(=O)c2ccc3ccccc3c2)c2ccccc21,Potency,[1],inactive
same,Potency,[6],inactive
same,Potency,[3],10 µM (active)
Cc1c2ccncc2c(C)c2c1[nH]c1ccccc12,Potency,[1],inactive
same,Potency,[6],158 nM (active) and 398 nM (active)
same,outcome,[4],inactive
NC(=O)COc1c(F)cc(SCCNS(=O)(=O)c2ccccc2)cc1F,Potency,[1],inactive
same,outcome,[4],inactive
same,Potency,[3],inactive
C[N+]1(C)CCN(c2ccccc2)CC1,Potency,[1],inactive
same,outcome,[4],inactive
same,Potency,[3],inactive
Clc1ccc(N2C[C@H]3CC[C@@H](C2)N3)nn1,Potency,[1],inactive
same,Potency,[2],inactive
same,Potency,[3],inactive
O=C(O)c1cc[c]([Hg][Cl])cc1,Potency,[1],25.1 µM (active)
same,Potency,[2],inactive
O=S1(=O)N(CCN2CC=C(c3c[nH]c4cc(F)ccc34)CC2)c2cccc3c2N1CCC3,Potency,[1],inactive
same,Potency,[6],5.01 µM (active)
same,outcome,[4],inactive
same,Potency,[2],inactive
OCc1cnc[nH]1,Potency,[1],inactive
same,Potency,[2],inactive
same,Potency,[3],inactive
NC(=O)CI,Potency,[1],inactive
same,outcome,[4],inactive
same,Potency,[2],inactive
Nc1ccc(CCN2CCN(c3cccc(C(F)(F)F)c3)CC2)cc1,Potency,[1],inactive
same,Potency,[6],7.94 µM (active)
same,outcome,[4],inactive
same,activation,[5],-27.7%
CCCN(CCC)CCc1c[nH]c2ccc(C(N)=O)cc12,Potency,[1],inactive
same,Potency,[7],inactive
same,Potency,[2],inactive
same,Potency,[3],inactive
CC(C)NP(=O)(NC(C)C)OP(=O)(NC(C)C)NC(C)C,Potency,[1],inactive
same,Potency,[2],inactive
same,Potency,[3],inactive
Clc1cc(I)cc(Cl)c1NC1=NCCN1,Potency,[1],inactive
same,Potency,[2],inactive
same,Potency,[3],inactive
C[N+]1(C)[C@@H]2CC[C@H]1CC(OC(=O)c1c[nH]c3ccccc13)C2 (stereo partly specified),Potency,[1],inactive
same,Potency,[6],7.94 µM (active)
same,outcome,[4],inactive
N#CC(C#N)=Cc1cc(O)c(O)c(O)c1,Potency,[1],inactive
same,outcome,[4],inactive
Cc1[nH]c2ccc(O)cc2c1CCN,Potency,[1],inactive
same,outcome,[4],inactive
same,Potency,[2],inactive
same,Potency,[3],inactive
CN1CCC(c2c[nH]c3ccc(O)cc23)CC1,Potency,[1],inactive
same,outcome,[4],inactive
CCC(=O)O[C@@](Cc1ccccc1)(c1ccccc1)[C@@H](C)CN(C)C,Potency,[6],5.01 µM (active)
same,outcome,[4],inactive
NCCc1c[nH]c2ccc(C(N)=O)cc12,Potency,[1],inactive
same,Potency,[2],inactive
same,Potency,[3],inactive
NC(Cc1ccc(N(CCCl)CCCl)cc1)C(=O)O (stereo unspecified),outcome,[4],inactive
same,outcome,[8],inactive
C[C@H](N)CN1CCc2ccc(Br)cc21,Potency,[1],inactive
same,Potency,[3],inactive
CCCN(CCC)[C@H]1CCc2c(F)ccc(O)c2C1,Potency,[1],inactive
same,Potency,[3],inactive
COc1ccc(OC)c(C(O)C(C)N)c1 (stereo unspecified),Potency,[6],inactive
same,outcome,[8],inactive
CCCN(CCC)CCc1ccc(O)c(O)c1,Potency,[1],inactive
same,Potency,[3],inactive
CN1C2CCC1CC(OC(c1ccccc1)c1ccccc1N)C2 (stereo unspecified),Potency,[6],inactive
same,outcome,[8],inactive
NC(N)=NOCC[C@H](N)C(=O)O,Potency,[1],inactive
same,Potency,[3],inactive
O=C1C=C2C=C[C@@H]3C[C@@]2(O1)[C@H]1CCCCN31,Potency,[6],inactive
CN(N=O)c1ccc(O)c(O)c1,Potency,[7],inactive
same,Potency,[6],inactive
same,Potency,[3],inactive
ClC1C(Cl)C(Cl)C(Cl)C(Cl)C1Cl (stereo unspecified),outcome,[8],inactive
NCCc1ccc(S(=O)(=O)F)cc1,Potency,[1],inactive
same,Potency,[2],inactive
same,Potency,[3],inactive
CC1OC1P(=O)(O)O (stereo unspecified),Potency,[6],inactive
c1ccc2c(N3CCNCC3)cccc2c1,Potency,[1],inactive
same,Potency,[3],inactive
CC(=O)NBr,Potency,[1],inactive
same,Potency,[3],inactive
[N-]=[N+]=CC(=O)OCC(N)C(=O)O (stereo unspecified),Potency,[6],inactive
same,outcome,[8],inactive
CCCN(CCC)[C@@H]1CCc2cccc(O)c2C1,Potency,[1],inactive
same,Potency,[3],inactive
Cc1sc2ccccc2c1CC1=NCCN1,Potency,[1],inactive
same,Potency,[3],inactive
C[N+](C)(C)CC#CCOC(=O)Nc1cccc(Cl)c1,Potency,[1],inactive
same,Potency,[3],inactive
C=CCN1CC[C@]23c4c5ccc(O)c4O[C@H]2/C(=N/NC(=O)c2ccccc2)CC[C@@]3(O)[C@H]1C5,outcome,[4],inactive
OC1CCCCC1N1CCC(c2ccccc2)CC1 (stereo unspecified),outcome,[8],inactive
C[CH2][Hg][S]c1ccccc1C(=O)O,outcome,[8],inactive
Clc1ccc(Cl)cc1,Potency,[6],inactive
same,outcome,[8],inactive
C[N+](C)(C)CC#CCN1CCCC1=O,Potency,[1],inactive
same,Potency,[3],inactive
CC(N)Cc1ccc(O)cc1 (stereo unspecified),Potency,[6],inactive
same,outcome,[8],inactive
COc1ccc2c(c1)c(CCN1CCOCC1)c(C)n2C(=O)c1cccc(Cl)c1Cl,Potency,[6],3.16 µM (active)
same,outcome,[4],inactive
CNC(=O)OCC[N+](C)(C)C,Potency,[1],inactive
same,Potency,[3],inactive
C=CCC1(C(C)CCC)C(=O)N=C(S)NC1=O (stereo unspecified),Potency,[6],12.6 µM (active)
same,outcome,[4],inactive
same,outcome,[8],inactive
c1ccc2cc(CC3=NCCN3)ccc2c1,Potency,[1],inactive
same,Potency,[3],inactive
CN1CCc2cccc(Cl)c2CC1,Potency,[1],inactive
same,Potency,[3],inactive
C[C@@H]1[C@@H]2Cc3ccc(O)cc3[C@@]1(C)CCN2CC1CC1,Potency,[1],inactive
same,Potency,[2],inactive
same,Potency,[3],inactive
CCN(CCCl)Cc1ccccc1Br,Potency,[1],inactive
same,Potency,[3],inactive
C[C@@H](CO)NC(=O)[C@@H]1C=C2c3cccc4[nH]cc(c34)C[C@H]2N(C)C1,outcome,[4],inactive
CCCC(C)C1(CC)C(=O)NC(=O)NC1=O (stereo unspecified),outcome,[8],inactive
